# Screens as filed in PubChem BioAssay.
# Compounds with a hit are over-represented: about 16% of the library has one in this group of screens.
# TDP1 block – qHTS Assay for Inhibitors of Tyrosyl-DNA Phosphodiesterase (TDP1). Tyrosyl-DNA phosphodiesterase 1 (Homo sapiens), Q9NUW8. hit rate 0.28% among 350,000. Potency, µM (top dose mostly 130 µM), for inactives: top-dose activity change, negative = inhibition, hits mostly inhibitors. recombinant TDP1, AlphaScreen DNA substrate cleavage; further: potency means the concentration at half of the fitted maximal effect; on the % scale 0 is the no-effect control and ±100 the full control effect; nearly all actives have a fitted effect of over 40% in size
# Target sequence (Q9NUW8 whole entry, looked up): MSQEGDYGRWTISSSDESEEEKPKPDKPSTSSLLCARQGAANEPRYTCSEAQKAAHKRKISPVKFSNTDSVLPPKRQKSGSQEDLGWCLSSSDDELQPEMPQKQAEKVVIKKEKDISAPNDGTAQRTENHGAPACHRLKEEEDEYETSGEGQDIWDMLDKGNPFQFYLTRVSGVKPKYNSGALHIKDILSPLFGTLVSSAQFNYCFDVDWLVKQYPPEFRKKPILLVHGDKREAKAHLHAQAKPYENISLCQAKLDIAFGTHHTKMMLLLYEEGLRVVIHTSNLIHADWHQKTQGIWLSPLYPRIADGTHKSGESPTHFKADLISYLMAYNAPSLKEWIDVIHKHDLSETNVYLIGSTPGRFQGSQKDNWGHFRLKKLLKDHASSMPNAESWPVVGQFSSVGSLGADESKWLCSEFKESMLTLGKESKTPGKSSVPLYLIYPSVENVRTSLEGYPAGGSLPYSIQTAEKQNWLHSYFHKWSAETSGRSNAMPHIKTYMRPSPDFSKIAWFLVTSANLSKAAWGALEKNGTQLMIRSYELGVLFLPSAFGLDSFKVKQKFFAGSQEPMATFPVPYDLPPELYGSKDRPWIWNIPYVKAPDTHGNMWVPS
#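 Tdp1 1 nM final; 15 min RT w/ cpd; substrate 15 nM, 5 min; beads 10 ug/ml, 10 min; AlphaScreen read. Neg ctrl: no enzyme.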
# TDP1 cell noCPT – qHTS for Inhibitors of human tyrosyl-DNA phosphodiesterase 1 (TDP1): qHTS in cells in absence of CPT. DT40 Tdp1-/- hTDP1 cells, no CPT, ATP luminescence, 48 h. Potency, µM (highest dose often 46.2 µM), for inactives: at the highest dose activity change, negative = growth inhibition, actives largely listed as inhibitors. hit rate 15% among 420,000. AID 686978, 2013; further: potency means the concentration at half of the fitted maximal effect; on the % scale 0 is the no-effect control and ±100 the full control effect; nearly all actives have a fitted effect of over 55% in size
#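 Growth kinetics read by CellTiter-Glo luminescence after ≥48 hr at 37 °C. Cells: DT40 Tdp1-/- stably carrying human TDP1, 400 per well, compound exposure in the absence of CPT (DMSO vehicle).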
# miR-21 reporter – qHTS Assay for Modulators of miRNAs and/orActivators of miR-21 | HeLa miR-21 FLuc reporter, luciferase, 48 h | Potency, µM (top dose mostly 38.3 µM), without a hit: at the highest dose activity change, positive = activation, usual class: activators | 340,000 tested, under 10 active | AID 2288, 2010;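 further: % of control where 0% means no effect; miR-21 action dims this reporter so a rising signal means less miR-21 action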
#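 HeLa miR-21-FLuc reporter line, endogenous miR-21; 2000 cells/well in DMEM/10% FBS; compound titration up to ~40uM final, 48 h, 37 degree Celsius; luciferase detection reagent, 15 min lysis, CCD luminescence.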
# DT40 TDP1 CPT – qHTS for Inhibitors of human tyrosyl-DNA phosphodiesterase 1 (TDP1): qHTS in cells in presence of CPT. chicken DT40 Tdp1-/-;hTDP1 cells + 20 nM CPT, ATP luminescence, 48 h. Potency, µM (doses to about 46.2 µM), without a hit: top-dose activity change, negative = growth inhibition, actives largely listed as inhibitors. hit rate 12% among 420,000; further: potency means the concentration at half of the fitted maximal effect; on the % scale 0 is the no-effect control and ±100 the full control effect; nearly all actives have a fitted effect of over 55% in size
#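 Cell growth measured by CellTiter-Glo luminescence after a minimum 48 h, 37 C compound exposure with 20 nM CPT in Tdp1-knockout DT40 cells stably expressing hTDP1, seeded 400/well; qHTS titration format.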
# uPA generation – qHTS for Inhibitors of Cell Surface uPA Generation; hit rate 0.31% among 330,000; cell surface uPA generation assay, qHTS; Potency, µM (titrated, usually from 38.3 µM), inactives show top-dose activity change, negative = inhibition, most hits filed as inhibitors; active means well fitted inhibition curve with a large enough effect; inconclusive means small, poorly fitted or top-dose-only effect; inactive means no such curve, though single readings can be large or run the other way; tested in mouse RAW 264.7 cells; further: potency means the concentration at half of the fitted maximal effect; on the % scale 0 is the no-effect control and ±100 the full control effect; nearly all actives have a fitted effect of over 55% in size
# * = called active by the depositor; u = inconclusive; x = not tested or not shown; [ ] = dose if it differs, or a comment. Unless noted, the call rests on the fitted dose curve; in most records, active means well fitted curve in the direction sought with a large enough effect; inconclusive means small, poorly fitted or top-dose-only effect, or another doubt; inactive means no such curve, though single readings can be large; an effect the other way counts as inactive or inconclusive.
SMILES,TDP1 block,TDP1 cell noCPT,miR-21 reporter,DT40 TDP1 CPT,uPA generation
CCOC(=O)Cc1c(C)nc2c(-c3ccccc3)c[nH]n2c1=O,5.3%,2.31µM*,1.3%,18.4µM*,-3.8%
Cn1c(=O)c2c(O)c(Cc3ccccc3)c(=O)[nH]c2n(C)c1=O,5.3%,-11.8%,-16.0%,12.2%,4.0%
CCOc1ccc2nc(NC(=O)c3nc(SC(C)C)ncc3Cl)sc2c1,0.0%,8.2µM*,-0.1%,9.2µM*,x
COc1ccc2ccccc2c1CN1CCN(C(=O)c2ccco2)CC1,8.1%[0.0935 µM],14.6µM*,0.0%,18.4µM*,-0.7%
CC(C)c1onc(C(=O)N2CCN(c3ccccc3)CC2)c1[N+](=O)[O-],x,6.5%,1.3%,-2.2%,-3.1%
Cc1cc(C)nc(-n2nc(C)cc2NC(=O)c2cccc(S(=O)(=O)N(C)C)c2)n1,2.1%,-8.2%,-1.4%,-9.9%,9.9%
Cc1ccn2c(Nc3ccccc3)c(-c3ccccn3)nc2c1,9.9%,2.59µM*,20.4%,4.61µM*,-4.2%
CC(=O)Nc1ccc(S(=O)(=O)N2CCCC2)cc1,x,-20.5%,0.5%,u,-0.4%
O=C(Nc1nc2c(F)cc(F)cc2s1)c1ccc(S(=O)(=O)N2CCc3ccccc32)cc1,2.7%,u,1.5%,25.9µM*,x
COc1ccccc1C(=O)N1CCCC(C)(C(=O)NS(=O)(=O)C2CC2)C1 (stereo unspecified),x,1.64µM*,x,u,x
COc1ccc(-c2cc(OC(=O)c3ccccc3)c3c(C)oc(C)c3c(=O)c2)cc1OC,6.1%,u,-13.4%,u,x
CCOc1ccc(CCNC(=O)CCc2c(C)nc3c4c(C)cc(C)nc4nn3c2C)cc1,2.5%,-14.8%,-0.6%,4.7%,x
Cc1ccc(-c2ccc([C@H]3[C@H]4C=CC[C@@H](C)[C@@H]4C(=O)N3Cc3ccccc3)c(F)c2)cc1,0.0%,u,1.0%,u,-13.9%
COc1cc(NC(=O)c2oc3ccccc3c2C)ccc1NC(=O)c1ccco1,7.8%[0.0935 µM],18.4µM*,-4.5%,u,-0.9%
Cc1ncc(CO)c2cc(C(=O)Nc3ccccc3Cl)c(=Nc3cccc(C(N)=O)c3)oc12,x,-3.8%,0.4%,-14.2%,6.7%
COc1ccc(-c2cc(OC(=O)c3cccc(Cl)c3)c3c(C)oc(C)c3c(=O)c2)cc1,7.4%,u,11.3%,25.9µM*,x
COc1ccc(C(CC(=O)Nc2ccc(C)cn2)N2Cc3ccccc3C2=O)cc1 (stereo unspecified),x,u,0.8%,8.7%,-0.3%
COC(=O)c1ccccc1CC1Cc2cc3c(cc2C1=O)CCC3 (stereo unspecified),x,u,x,u,-5.7%
COc1ccccc1NC(=S)NC(=O)Cc1ccc(Cl)cc1,1.4%,-9.4%,0.4%,u,1.8%
COc1ccc(-c2cc3cccc(OC)c3oc2=O)cc1,x,-0.5%,-16.3%,-10.4%,u
Cc1ccc(C)c2[nH]c(=O)c(CCNC(=O)c3cc4ccccc4o3)cc12,2.1%,20.6µM*,-8.9%,18.4µM*,-4.2%
COc1ccc2c(C)cc(SCC(=O)Nc3nsc(-c4ccc(C(C)(C)C)cc4)n3)nc2c1,3.2%,x,-17.4%,x,x
O=c1c2ccccc2ncn1CCCOc1ccccc1[N+](=O)[O-],7.3%,u,-53.7%,u,x
CN(C)CC(O)Cn1c2ccc(Br)cc2c2cc(Br)ccc21 (stereo unspecified),7.3%,x,x,x,x
COc1cc([C@@H]2CC=C(C(=O)O)CN2S(=O)(=O)c2ccc(C)cc2)cc(OC)c1OC,-2.2%,-0.8%,x,3.8%,1.2%
SMILES,TDP1 block,TDP1 cell noCPT,miR-21 reporter,DT40 TDP1 CPT,uPA generation
COc1ccccc1N1CCN(C(=O)c2[nH]c(C(F)(F)F)nc2-c2ccccc2)CC1,x,5.8µM*,x,6.51µM*,x
O=C(Nn1c(SCc2ccc(F)cc2)nc2ccsc2c1=O)c1ccccc1,0.0%,u,-21.6%,-25.1%,4.8%
O=S(=O)(Nc1cccc2cccnc12)c1ccccc1,1.5%,8.2µM*,u,13µM*,-4.4%
CC(Cc1ccccn1)NC(=O)c1ccc(OC2CCN(CCc3ccccc3)CC2)cc1 (stereo unspecified),1.9%,u,-29.5%,18.4µM*,-1.1%
CCc1ccc(S(=O)(=O)Nc2ccc3c(c2)n(C)c(=O)c(=O)n3C)cc1,7.1%,14.6µM*,13.2%,u,x
O=S(=O)(Nc1ccccc1)c1cccc2nonc12,5.2%,8.6%,-1.3%,-12.5%,-5.2%
O=C1NCCCc2nonc21,2.9%,-0.3%,0.0%,0.4%,2.0%
Oc1ccccc1CN1CCCC(N2CCN(c3cccc(C(F)(F)F)c3)CC2)C1 (stereo unspecified),x,u,7.5%,18.4µM*,2.1%
Cc1cccn2c(=O)c3cc(C(=O)NCCCOC(C)C)sc3nc12,x,20.6µM*,-5.9%,u,-3.8%
COCCNC(=O)c1ccc2c(c1)N(Cc1ccc(C(F)(F)F)cc1)C(=O)c1ccccc1S2,4.7%,u,6.7%,16.4µM*,x
COC(=O)c1ccc2nc(-c3ccco3)c(Cc3cccc(Cl)c3)n2c1,x,16.4µM*,x,u,x
O=C1C=C(NC2=CC3OC(c4ccccc4)OCC3OC2=O)CCC1 (stereo unspecified),-1.2%,9.2µM*,13.5%,8.2µM*,-3.3%
CCc1nc2c(OCC3CCCCC3)cccn2c1N(C)C(=O)c1ccc(C)cc1,x,14.6µM*,x,20.6µM*,x
CCc1ccccc1NC(=O)CN1CCN(C(=O)c2cccc(-n3cnnn3)c2)CC1,-0.3%,-8.6%,x,3.5%,3.5%
COc1ccccc1NCC(=O)N/N=C/c1c(O)ccc2ccccc12,x,2.91µM*,12.3%,5.8µM*,u
Cc1ccc(C)c(Cn2cnc3c(cnn3C(C)(C)C)c2=O)c1,-1.9%,18.4µM*,0.1%,-112.5%,7.6%
CC(=O)c1ccc(OCc2cccc(C(F)(F)F)c2)cc1O,-5.4%,-25.7%,-24.3%,-0.7%,0.7%
O=C(c1cc(N2CCCCC2)nc2ccccc12)N1CCOCC1,2.0%,-9.1%,-4.9%,-24.7%,-9.0%
CCOc1ccccc1CNC(=O)Cn1c(-c2ccccc2)cc(C(C)=O)c1C,3.9%,u,-4.8%,13µM*,x
COc1ccc(C)cc1NS(=O)(=O)c1c(C)nc2sc(C)cn2c1=O,2.6%,u,6.2%,u,x
O=C1NC(=O)/C(=C/c2ccc(-c3cc(C(=O)O)ccc3Cl)o2)S1,31.6µM*,-15.8%,-0.5%,0.7%,-9.5%
